Results filed as inconclusive are left out. Calls of active or inactive are those of the source. Unless noted, the rule behind the calls is not given here.
Assays:
[1] = target: Mitogen-activated protein kinase 7 (Homo sapiens) (UniProt Q13164); experiment: ERK5 transactivation activators in reporter cells, primary screen, cell-based, HTS (AID 1508626;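 active = luciferase signal above three times the same-plate solvent-only control wells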;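 note: luciferase driven by Gal4-ERK5 fusion binding five Gal4 sites before minimal TATA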); conditions: HeLa Gal4-ERK5 transactivation, 18 h, at 5 µM, stronger effect = higher value
[2] = hESC survival regulators, cell-based (AID 493140); conditions: human embryonic stem cell survival screen; stronger effect = higher value;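 note: cells exposed to compounds for four days before counting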
[3] = circadian clock period modulators, cell-based, LOPAC library, luminescence reporter (AID 2774); conditions: circadian reporter cells, at 7 µM, actives lie on both sides;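 note: values are relative to mean of DMSO wells on each plate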
[4] = system: Hepatitis C virus NS3 helicase; experiment: HCV NS3 helicase inhibitors, primary screen, biochemical, fluorescence polarization, LOPAC1280 library (AID 687035; in the data active = inhibition above about 37%); conditions: Purified HCV NS3 helicase, Cy5-dT15 ssDNA binding fluorescence polarization; stronger effect = higher value; concentration not given here
[5] = Cy5 fluorescence quenching or enhancement artefacts, artefact control for HCV NS3 helicase inhibitor project, biochemical, LOPAC1280 (AID 687037); conditions: Cy5-DNA-NS3h complex fluorescence interference counterscreen
[6] = growth inhibition of DIPG glioma cells, dose response, cell-based, SU-DIPG-XIII, MIPE5.0, CellTiter-Glo, qHTS (AID 1347064; cut-off not given, nearly all actives have AC50 up to about 23 µM); conditions: SU-DIPG-XIII viability, CellTiter-Glo ATP luminescence
[7] = viability loss in pontine glioma line – cell-based, SU-DIPG-XXV, MIPE5.0, CellTiter-Glo, qHTS, dose response (AID 1347065; cut-off not given, nearly all actives have AC50 up to about 26 µM;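 note: cells exposed to compound for 48 hours before ATP readout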); conditions: CellTiter-Glo ATP luminescence
[8] = JHH-DIPG-1 glioma cell viability, MIPE5.0 library, CellTiter-Glo luminescence, qHTS (AID 1347067; cut-off not given, nearly all actives have AC50 up to about 26 µM;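 note: cells exposed to compound for 48 hours before readout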); conditions: JHH-DIPG-1 glioma viability, CellTiter-Glo ATP luminescence
[9] = phospholipid biosynthesis inhibitors in animal cells, primary screen, cell-based, LOPAC library, screen 4 (AID 1347384); conditions: phospholipid biosynthesis inhibition screen, at 10 µM
[10] = growth inhibition of DIPG glioma cells, dose response, cell-based, JHH-DIPG-1, MIPE4.0, CellTiter-Glo, qHTS (AID 1347062; cut-off not given, nearly all actives have AC50 up to about 27 µM;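 for AC50: cells exposed to compound for two days before readout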); conditions: JHH-DIPG-1 viability, CellTiter-Glo ATP luminescence
[11] = growth inhibition of DIPG glioma cells, dose response, cell-based, SU-DIPG-IV, MIPE4.0, CellTiter-Glo, qHTS (AID 1347063; cut-off not given, nearly all actives have AC50 up to about 30 µM;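 note: compound exposure lasted 48 hours before the viability readout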); conditions: SU-DIPG-IV viability, CellTiter-Glo ATP luminescence
[12] = modifiers of HSF1 nuclear foci, imaging, Selleck Cancer Library (AID 1347162; in the data active = plate-normalised HSF1 focus index below about 0.46); conditions: human cells, at 10 µM; SSMD: measured here: HSF1 foci SSMD mean; cell count: measured here: cell number; plate-normalised HSF1 focus index: stronger effect = lower value
[13] = LFS_MB_P medulloblastoma growth inhibition, cell-based, chromothripsis tumors, cisplatin or BGB combos (AID 1671449; in the data active = inhibition above about 80%;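 note: cells exposed for 96 hours; 0% = vehicle DMSO and 100% = killing by high DMSO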); conditions: LFS_MB_P medulloblastoma cells
[14] = HDN33 neuroblastoma growth inhibition, cell-based, chromothripsis tumors, cisplatin or BGB combos (AID 1671450; in the data active = inhibition above about 80%;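 note: cells exposed to compound for four days; 0% = vehicle DMSO and 100% = cell killing by high DMSO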); conditions: HDN33 neuroblastoma cells, stronger effect = higher value
[15] = ICB984 medulloblastoma cell growth inhibition, synergistic combos for chromothripsis tumors, cisplatin or BGB combos (AID 1671451); conditions: ICB984 medulloblastoma cells, drug combinations, stronger effect = higher value;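 note: cells exposed for 96 hours before readout; 0% = vehicle DMSO and 100% = killing by high DMSO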
[16] = HTB85 osteosarcoma cell growth inhibition, synergistic combos for chromothripsis tumors, BGB or cisplatin IC20 combos (AID 1671453; in the data active = inhibition above about 80%;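 note: cells exposed for 96 hours before readout; 0% = vehicle DMSO and 100% = high DMSO killing control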); conditions: HTB85 osteosarcoma cells, drug combinations, stronger effect = higher value
[17] = MDA-MB-436 breast carcinoma cell growth inhibition, synergistic combos for chromothripsis tumors, BGB or cisplatin combos (AID 1671458); conditions: MDA-MB-436 breast carcinoma growth inhibition, drug combinations, stronger effect = higher value;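 note: cells exposed for 96 hours; 0% = vehicle DMSO and 100% = killing by high DMSO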
[18] = growth inhibition of BT084 medulloblastoma cells, cell-based, ICGC_MB145, cisplatin and BGB IC40 combos (AID 1671461; in the data active = inhibition above about 80%;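 note: cells exposed to drugs for 96 hours; 0% = vehicle DMSO and 100% = high DMSO full killing control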); conditions: drug combinations, stronger effect = higher value
[19] = growth inhibition of RCMB18 medulloblastoma cells, cell-based, cisplatin and BGB IC40 combos (AID 1671462; in the data active = inhibition above about 80%;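 note: cells exposed to compound for four days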); conditions: stronger effect = higher value
[20] = growth inhibition of CRL1545 osteosarcoma cells, cell-based, cisplatin and BGB IC20 combos (AID 1671464; in the data active = inhibition above about 80%;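 note: cells exposed to compound for 96 hours before readout; 0% = vehicle DMSO and 100% = high DMSO killing control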); conditions: stronger effect = higher value
[21] = measured here: with BGB IC20 combination, at 0.5 µM
[22] = measured here: with cisplatin IC20 combination, at 0.5 µM

Mitogen-activated protein kinase 7 (Homo sapiens), sequence (Q13164 whole entry, looked up, the tested form may be a part): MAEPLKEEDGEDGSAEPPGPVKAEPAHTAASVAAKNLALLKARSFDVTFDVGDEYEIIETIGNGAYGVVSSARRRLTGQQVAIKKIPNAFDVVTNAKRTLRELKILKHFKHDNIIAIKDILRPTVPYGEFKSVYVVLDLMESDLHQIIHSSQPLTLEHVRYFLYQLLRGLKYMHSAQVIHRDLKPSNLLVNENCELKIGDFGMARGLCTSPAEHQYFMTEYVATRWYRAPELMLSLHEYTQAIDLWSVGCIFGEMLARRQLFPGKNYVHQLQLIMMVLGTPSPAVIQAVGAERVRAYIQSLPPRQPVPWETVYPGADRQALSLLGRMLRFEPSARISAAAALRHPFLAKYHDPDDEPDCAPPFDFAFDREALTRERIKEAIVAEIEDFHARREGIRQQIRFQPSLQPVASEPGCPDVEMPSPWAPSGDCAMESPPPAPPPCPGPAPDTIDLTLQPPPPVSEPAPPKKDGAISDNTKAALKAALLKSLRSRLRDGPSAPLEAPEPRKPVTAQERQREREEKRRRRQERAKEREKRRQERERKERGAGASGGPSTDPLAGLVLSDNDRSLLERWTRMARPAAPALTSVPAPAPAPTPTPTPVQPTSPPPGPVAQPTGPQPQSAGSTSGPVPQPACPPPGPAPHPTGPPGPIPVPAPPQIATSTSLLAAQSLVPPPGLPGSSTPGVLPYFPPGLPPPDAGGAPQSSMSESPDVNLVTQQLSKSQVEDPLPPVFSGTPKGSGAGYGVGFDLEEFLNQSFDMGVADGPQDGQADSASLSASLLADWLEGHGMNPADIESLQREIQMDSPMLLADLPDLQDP

In the case of `CCCCCCCCCCOc1cc2c(=O)c(C(=O)OCC)c[nH]c2cc1OCC`, the luciferase signal [1] is reported as 44 AU (inactive).

For `NC(=O)c1cc[n+](CC2=C(C(=O)[O-])N3C(=O)[C@@H](NC(=O)Cc4cccs4)[C@H]3SC2)cc1`, the survival [2] was 16 (inactive).

In the case of `CCN(CC)CCOc1ccc2c(c1)C(=O)c1cc(OCCN(CC)CC)ccc1-2`, the luciferase signal [1] is reported as 108 AU (inactive).

For `C1COC(NC(C2CC2)C2CC2)=N1`, the period change [3] was 0.03 h (inactive), the survival [2] was 19 (inactive) and the inhibition [4] was 0% (inactive). The fluorescence ratio (interference) [5] was 1 (inactive), the outcome [6] was “inactive” and the outcome [7] was “inactive”. The outcome [8] was “inactive” and the outcome [9] was “inactive”.

With `COC(=O)[C@@H]1CC2=CC(=O)CC[C@]2(C)[C@@]23O[C@@H]2C[C@@]2(C)[C@@H](CC[C@@]24CCC(=O)O4)[C@H]13` the outcome [6] was “inactive” and the outcome [8] was “inactive”.

For `CN(C)C/C=C(/c1ccc(Br)cc1)c1cccnc1`, the period change [3] was -0.15 h (inactive), the survival [2] was 24.8 (inactive) and the inhibition [4] was 1% (inactive). For the same molecule, the fluorescence ratio (interference) [5] was 1 (inactive) and the outcome [9] was “inactive”.

For `CCn1ccnc1CC1COc2ccccc2O1` (configuration not stated), the period change [3] was 0.33 h (inactive), the inhibition [4] was -4% (inactive) and the fluorescence ratio (interference) [5] was 1 (inactive). For the same molecule, the outcome [9] was “inactive”.

In the case of `Cn1ccc2cc3c(cc21)CCN3C(=O)Nc1cccnc1`, the period change [3] is reported as 0.355 h (inactive), the inhibition [4] is reported as -3% (inactive) and the fluorescence ratio (interference) [5] is reported as 0.9 (inactive). For the same molecule, the outcome [10] was “inactive”, the outcome [11] was “inactive” and the outcome [6] was “inactive”. For the same molecule, the outcome [7] was “inactive”, the outcome [8] was “inactive” and the outcome [9] was “inactive”.

With `CC#C[C@]1(O)CC[C@H]2[C@@H]3CCC4=CC(=O)CCC4=C3[C@@H](c3ccc(N(C)C)cc3)C[C@@]21C` the period change [3] was 0.39 h (inactive), the survival [2] was 27.7 (inactive) and the inhibition [4] was -1% (inactive). For the same molecule, the fluorescence ratio (interference) [5] was 0.9 (inactive), the AC50 [10] was 235 nM (active) and the AC50 [11] was 418 nM (active). The AC50 [7] was 29500 nM (active), the outcome [9] was “inactive” and the luciferase signal [1] was 36 AU (inactive).

For `CC1(CN2CCC(n3c(=O)[nH]c4ccccc43)CC2)OCc2ccccc2-n2cccc21` (configuration not stated), the outcome [10] was “inactive”, the outcome [11] was “inactive” and the SSMD [12] was 2.84. For the same molecule, the cell count [12] was 7080 and the plate-normalised HSF1 focus index [12] was 1.16 (inactive).

For `COCCOC(=O)C1=C(C)NC(C)=C(C(=O)OC/C=C/c2ccccc2)C1c1cccc([N+](=O)[O-])c1` (configuration not stated), the inhibition [4] was -1% (inactive), the fluorescence ratio (interference) [5] was 1 (inactive) and the outcome [9] was “active”.

In the case of `CN(C(=O)c1c(O)c2ccccc2n(C)c1=O)c1ccccc1`, the outcome [8] is reported as “inactive”.

With `C[C@@H](CN1CC(=O)NC(=O)C1)N1CC(=O)NC(=O)C1` the outcome [11] was “inactive”, the outcome [6] was “inactive” and the outcome [7] was “inactive”. The inhibition ([13]; at 0.5 µM, stronger effect = higher value) was -25.4% (inactive), the inhibition ([13]; measured here: combination with BGB IC20, at 0.005 µM) was 7.12% and the inhibition ([13]; measured here: combination with BGB IC40, at 0.005 µM) was 4.81%. For the same molecule, the inhibition ([13]; measured here: combination with BGB IC40, at 0.05 µM) was -36.6%, the inhibition ([13]; measured here: combination with cisplatin, at 0.5 µM, stronger effect = higher value) was -24.5% and the inhibition ([13]; measured here: combination with cisplatin, at 5 µM, stronger effect = higher value) was -14.8%. For the same molecule, the inhibition ([14]; BGB combo, at 5 µM) was 79.1%, the inhibition ([14]; at 0.5 µM) was -24% (inactive) and the inhibition ([14]; cisplatin combo, at 5 µM) was -19.4%. The inhibition [14, 21] was -11.3%, the inhibition [14, 22] was -36.9% and the inhibition ([14]; single agent, at 5 µM) was 13.8%. The inhibition ([15]; BGB IC20 combo, at 0.005 µM) was -2.91%, the inhibition ([15]; BGB IC40 combo, at 0.005 µM) was -23% and the inhibition ([15]; BGB IC40 combo, at 0.05 µM) was 11.5%. For the same molecule, the inhibition ([15]; at 0.5 µM) was -30.5% (inactive), the inhibition ([15]; cisplatin combo, at 0.05 µM) was 8.27% and the inhibition ([15]; cisplatin combo, at 0.5 µM) was -19.9%. For the same molecule, the inhibition ([15]; cisplatin combo, at 5 µM) was -27.8%, the inhibition ([15]; measured here: 5 uM single agent, at 5 µM) was -8.08% and the inhibition ([16]; at 0.5 µM) was -26.1% (inactive). It also gave an inhibition ([16]; measured here: with BGB IC20, at 0.5 µM) of -21.1%, an inhibition ([16]; measured here: with BGB IC20, at 5 µM) of -21.1% and an inhibition ([16]; measured here: with cisplatin IC20, at 0.5 µM) of -39.6%. For the same molecule, the inhibition ([16]; measured here: with cisplatin IC20, at 5 µM) was -43.4%, the inhibition ([16]; single agent, at 5 µM) was -10% and the inhibition ([17]; at 0.5 µM) was -7.66% (inactive). It also gave an inhibition ([17]; measured here: BGB combination, at 0.5 µM) of 2.41%, an inhibition ([17]; measured here: BGB combination, at 5 µM) of -3.41% and an inhibition ([17]; measured here: cisplatin combination, at 0.5 µM) of -18.8%. The inhibition ([17]; measured here: cisplatin combination, at 5 µM) was -28.2%, the inhibition ([18]; at 0.5 µM) was -9.97% (inactive) and the inhibition ([18]; cisplatin combination, at 0.5 µM) was -43.1%. The inhibition ([18]; cisplatin combination, at 5 µM) was -2.65%, the inhibition ([18]; measured here: BGB IC40 combination 0.05 uM, at 0.05 µM) was 19.5% and the inhibition ([18]; single agent, at 5 µM) was -11.9%. The inhibition ([19]; at 0.5 µM) was -20.1% (inactive), the inhibition ([19]; cisplatin combo, at 5 µM) was -55.6% and the inhibition ([19]; measured here: BGB IC40 combination, at 0.05 µM) was -8.51%. For the same molecule, the inhibition ([19]; measured here: combination with cisplatin, at 0.5 µM) was -37.1%, the inhibition ([19]; single agent, at 5 µM) was -16.8% and the inhibition ([20]; at 0.5 µM) was -44.1% (inactive). For the same molecule, the inhibition [20, 21] was -33.6%, the inhibition [20, 22] was -51.8% and the inhibition ([20]; single agent, at 0.05 µM) was -57.8%. The inhibition ([20]; single agent, at 5 µM) was -52.7%.

In the case of `FC(F)(F)c1ccccc1-n1ccnc1`, the period change [3] is reported as -0.115 h (inactive), the inhibition [4] is reported as 0% (inactive) and the fluorescence ratio (interference) [5] is reported as 1 (inactive). The outcome [9] was “inactive”.
